# Data reported in PubChem BioAssay (NCATS).
# Records with an inconclusive call do not appear. Activity calls are given as the source filed them. Calls follow the shape of the dose curve; as a rule, active = well fitted inhibition curve with a large enough effect; inconclusive = small, poorly fitted or top-dose-only effect; inactive = no such curve, though single readings can be large or run the other way.
# Target: Cytochrome P450 3A4 (Homo sapiens) (UniProt P08684)
# Assay: qHTS Assay for Inhibitors and Substrates of Cytochrome P450 3A4 (AID 884); also: nearly all actives have a fitted effect of over 50% in size
# Conditions: recombinant CYP3A4, Luciferin-PPXE luminescence; series mostly up to 57.1 µM; activity change, negative = inhibition: at the top concentration
# Outline: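 Luminescent readout of luciferin produced by CYP3A4 (20 nM) dealkylation of Luciferin-PPXE, 25 uM (its KM). NADPH-driven reaction ran 60 min at RT after 10 min compound preincubation; data scaled to 57 uM ketoconazole as 100% inhibition.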
# % is scaled to controls: 0 for no effect and ±100 for the full control effect; potency is read from the fitted curve at half-maximal effect.
# Chain of Cytochrome P450 3A4 (Homo sapiens) (P08684 whole entry, looked up): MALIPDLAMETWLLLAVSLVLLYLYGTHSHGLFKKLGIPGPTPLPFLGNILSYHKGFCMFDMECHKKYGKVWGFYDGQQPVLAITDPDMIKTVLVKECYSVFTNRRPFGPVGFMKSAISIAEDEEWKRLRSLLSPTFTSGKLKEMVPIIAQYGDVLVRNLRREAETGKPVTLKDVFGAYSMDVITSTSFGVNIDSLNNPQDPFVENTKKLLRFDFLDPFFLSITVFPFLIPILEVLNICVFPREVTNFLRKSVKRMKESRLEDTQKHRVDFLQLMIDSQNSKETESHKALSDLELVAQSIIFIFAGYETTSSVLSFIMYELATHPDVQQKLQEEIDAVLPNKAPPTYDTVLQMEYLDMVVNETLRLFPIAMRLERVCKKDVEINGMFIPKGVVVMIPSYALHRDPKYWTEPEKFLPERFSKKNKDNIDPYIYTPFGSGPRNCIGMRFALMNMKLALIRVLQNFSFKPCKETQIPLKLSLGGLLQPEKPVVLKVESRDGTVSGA
SMILES,"activity change, negative = inhibition",Potency
CC(CCc1ccccc1)NCC(O)c1ccc(O)c(C(N)=O)c1 (configuration not stated),3.07% (inactive),
O=C(CCCN1CCC(O)(c2ccc(Br)cc2)CC1)c1ccc(F)cc1,80.4% [at 25.6 µM] (inactive),
Cc1cccc(C)c1NC(=O)CN1CCN(CCCC(c2ccc(F)cc2)c2ccc(F)cc2)CC1,45.5% [at 25.6 µM] (inactive),
CC(=O)Nc1c(I)cc(I)c(C(=O)O)c1I,-2.89% (inactive),
CN1CCC(=C2c3ccccc3Sc3ccccc32)CC1,37.3% (inactive),
COc1ccc(C2C(=O)c3ccccc3C2=O)cc1,-23.4% (inactive),
OCc1ccccc1O,-7.15% (inactive),
Nc1nc2ncc(CNc3ccc(C(=O)N[C@@H](CCC(=O)O)C(=O)O)cc3)nc2c(=O)[nH]1,-18.8% (inactive),
CCOc1ccc2nc3cc(N)ccc3c(N)c2c1,-27.7% (inactive),
CC(=O)N(O)CCCCCNC(=O)CCC(=O)N(O)CCCCCNC(=O)CCC(=O)N(O)CCCCCN,-12.3% (inactive),
Cc1c(N(C)CS(=O)(=O)O)c(=O)n(-c2ccccc2)n1C,-6.07% (inactive),
CC(C)(CO)[C@@H](O)C(=O)NCCCO,-15.5% (inactive),
CCCCCCCCCCCCCCCCOP(=O)([O-])OCC[N+](C)(C)C,-4.34% (inactive),
CCN1CCN(c2cc3c(cc2F)c(=O)c(C(=O)O)cn3C2CC2)CC1,-9.55% (inactive),
CN1CCN(C(c2ccccc2)c2ccccc2)CC1,-2.53% (inactive),
COc1cc(OC)cc(OC)c1,-20.7% (inactive),
CC(C)(C(=O)c1cccnc1)c1cccnc1,,1.26 µM (active)
